The experiment deals with MDA-MB-468 breast. Description: NCI-60 one-dose screen, 48 h (100 = growth as untreated, 0 = no growth, -100 = all killed). As to conditions: 10 µM unless noted.

Molecules are shown by their SMILES. “And” between values parts separate entries of the source, which are not always exact repeats. Identical values can stand only once. Compounds without any hit were thinned out: in the full panel of roughly 83,000, 20% have a hit.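 Results are percent growth after 48 hours of single-concentration exposure. 100 means growth as in untreated cells, lower positive values show inhibition; negative values down to -100 show cell death.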 The source made the active and inactive calls. The calls were made as follows: active = growth percent below 10; inactive = the rest.

For `OC(Cc1cccnc1)c1ccccc1` (stereo not drawn), the growth was 111% (inactive).
As to `CCCCCCCCCCCCCCCCSC(=NCC)NCC`, the growth was -37.3% (active).
As for `Cc1cc([N+](=O)[O-])ccc1NC(=O)c1ccc2c(c1)nc(-c1ccccc1)n2C1CCCCC1`, the figure is 100% (inactive); as for `COc1ccc(S(=O)(=O)N2CCOCC2)cc1NC(=O)c1[nH]c(C)c2c1CCCCC2=O`, 105% (inactive) and 47.2% (inactive); as for `CCCCCCCCCCCCCCCCCCOc1ccccc1CC(=O)NCC[N+]1(C)CCCC1`, 3.53% (active).
As to `CCN(CC)CCCCCCCNc1cc(OC)cc2c(C)ccnc12`, the growth is 40.5% (inactive).
As for `C=C[C@@H]1C[C@@H]2Cc3cc(Cl)ccc3N1O2`, the figure is 95.1% (inactive); as for `Cc1ccc(S(=O)(=O)OC2COCOC2C(OS(=O)(=O)c2ccc(C)cc2)C2OCOCC2OS(=O)(=O)c2ccc(C)cc2)cc1` (stereo not drawn), 108% (inactive).
As for `C=CCn1c(SCC(=O)Nc2ccc(C(=O)/C=C/c3ccc(Cl)cc3)cc2)nnc1-c1c[nH]c2ccccc12`, the figure is 62.2% (inactive); as for `Cn1cc(-c2nc(-c3c[nH]c4c(Cl)nccc34)cs2)c2cc(F)ccc21`, 1.89% (active).
In the case of `COC(=O)C1NC(=S)N(c2ccc(Cl)cc2)C1/C=C/c1ccccc1` (stereo not drawn) it was 108% (inactive); in that of `Clc1ccc2c(NCCNc3nc(Cl)nc4ccccc34)ccnc2c1`, -88.6% (active); in that of `COc1ccc(C(=O)c2sc3nc4c(c(-c5cccnc5)c3c2N)CCCC4)cc1OC`, 102% (inactive).
For the compound `c1ccc2c(-c3nc(-c4c[nH]c5ccncc45)cs3)c[nH]c2c1`, the growth was -9.84% (active).
For the compound `COc1ccc(C2CC(c3cccc(OCCCCOc4cccc(C5=NOC(c6ccc(OC)cc6)C5)c4)c3)=NO2)cc1` (stereo not drawn), the growth is 112% (inactive).
In the case of `Clc1ccc(-c2n[nH]c3c2Cc2ccccc2-3)cc1Cl` it was 75.3% (inactive); in that of `O=c1[nH]n(-c2ccccc2)c(=O)cc1Cl`, 101% (inactive); in that of `O=C(O)CNC(=O)CN1C(=O)c2ccccc2C1=O`, 106% (inactive).
Take `Nc1ccc([N+](=O)[O-])cc1N=C/C=C/c1ccccc1`: the growth is 46.4% (inactive).
In the case of `C#CCOc1cccc(Nc2ncnc3c2ncn3C2CCN(C(=O)CCl)C2)c1` (stereo not drawn) it was -65.7% (active).
In the case of `Cc1c2cccnc2c(C)c2c1c1cc(CO)ccc1n2C`, the growth is -48.7% (active).
As to `CCCCCN1CCN(C(CC(=O)c2ccccc2)C(=O)c2ccccc2)CC1` (stereo not drawn), the growth is 103% (inactive).
In the case of `CCCCCCCCCCCCCCCCCC1=NC(C)(C)CN1C(C)(C)CO` it was -100% (active); in that of `C[n+]1c(/C=C/c2c[nH]c3ccccc23)ccc2ccccc21`, 23% (inactive); in that of `C=CCn1c(SCC(=O)Nc2cccc(C(=O)/C=C/c3cccc([N+](=O)[O-])c3)c2)nc2ccccc2c1=O`, 89.2% (inactive).
On to `CS(=O)(=O)c1ccc(-c2nc3ccccn3c2-c2nc3ccc([N+](=O)[O-])cc3[nH]2)cc1`, for which the growth is 104% (inactive).
As for `N#Cc1c(N2CCNCC2)nc2sc3cc(Cl)c(Cl)cc3n2c1=N`, the figure is 90.2% (inactive); as for `Nc1nc2c(nnn2Cc2ccc(Cl)c(Cl)c2)c(=O)[nH]1`, 103% (inactive).
Take `O=C(Nc1cccc(-n2ccc3c(NC(=O)c4ccccc4)nccc32)c1)Nc1ccc(Cl)c(C(F)(F)F)c1`: the growth was -3.83% (active).
With `CC(=O)Nc1ccc(NC(=O)Nc2cccc(-c3nc(-c4ccc(NC(=O)c5cccnc5)cc4Cl)no3)c2)cc1C(F)(F)F`, the growth is -84.7% (active).
In the case of `COc1ccc(/C=C2/SC(=Nc3c(C)nn(-c4ccccc4)c3N)NC2=O)cc1` it was 7.17% (active).
As to `CCOC(=O)c1cc(C(=O)c2cc(OC)c(OC)c(OC)c2)n2ccc(-c3ccncc3)cc12`, the growth is 99.1% (inactive).
As for `CC[C@@H]1NC(=O)[C@H]([C@H](O)[C@H](C)C/C=C/c2ccc(CN3C(=O)CCCC3=O)cc2)N(C)C(=O)[C@H](C(C)C)N(C)C(=O)[C@H](CC(C)C)N(C)C(=O)[C@H](CC(C)C)N(C)C(=O)[C@@H](C)NC(=O)[C@H](C)NC(=O)[C@H](CC(C)C)N(C)C(=O)[C@H](C(C)C)NC(=O)[C@H](CC(C)C)N(C)C(=O)CN(C)C1=O`, the growth was 13.4% (inactive).
In the case of `CCN1C(=O)N(CC)C2C1NN=c1s/c(=C\c3ccc(Br)cc3)c(=O)n12` (stereo not drawn) it was 7.21% (active); in that of `ClCCOCCn1cnc2c(Cl)nc(Cl)nc21`, -35.7% (active); in that of `CC(C)(C)CC(C)(C)Nc1c(-c2ccc(C(F)(F)F)cc2)nc2cnccn12`, 100% (inactive).
For `Cc1cc(/C=C/c2ccc3cc(N(C)C)ccc3[n+]2C)c(C)n1-c1ccccc1`, the growth was -81.9% (active).
On to `O=C(Nc1cccc(-n2ccc3c(NC(=O)c4ccccc4)ncnc32)c1)Nc1ccc(Cl)c(C(F)(F)F)c1`, for which the growth is -2.39% (active).
On to `CCCC/C=C/[C@@H]1C[C@H]1CCO`, for which the growth was 96.1% (inactive).
As for `C/C(=C\CCc1ccoc1)CC/C=C(\C)CCCC1COC(=O)C1` (stereo not drawn), the growth is 97.4% (inactive).
Turning to `CCCCCCCCCCC1CO1` (stereo not drawn), the growth was 94.1% (inactive).
Regarding `Oc1cccnc1CN1CCOCC1`, the growth was 97.2% (inactive) and 102% (inactive).
Turning to `CCOc1ccc(N2C(N)=NC(N)=NC2(C)C)cc1`, the growth was -0.227% (active) and 56.3% (inactive).
In the case of `CCCCSc1cc(C)nc(N)n1` it was 95.8% (inactive); in that of `COc1ccc(Nc2cnc3cc(NS(=O)(=O)c4ccc(C)cc4)ccc3n2)cc1`, 46.1% (inactive).
Take `COc1ccc(-c2c(N)n[nH]c2-c2ccc(Cl)cc2O)cc1OC`: the growth is 84.1% (inactive).
In the case of `Cc1ccn2c3c(c(C(=O)O)c2c1)C(=O)c1ccccc1C3=O` it was 84.7% (inactive); in that of `O=C(OC[C@@H]1CO1)c1cccc2c(=O)c3ccccc3[nH]c12`, -52% (active).
In the case of `C#C[C@]1(O)CC[C@H]2[C@@H]3CC=C4c5sc(Nc6cc(Cl)ccn6)nc5CC[C@]4(C)[C@H]3CC[C@@]21C` it was 28.6% (inactive); in that of `CC(C)N(C(=S)SSC(=S)N(C(C)C)C(C)C)C(C)C`, 110% (inactive); in that of `O=[N+]([O-])C=C(c1ccccc1)c1ccccc1`, -4.43% (active).
As for `CCC(=O)N1C/C(=C/c2ccc(Cl)cc2)C(=O)/C(=C/c2ccc(Cl)cc2)C1`, the figure is -84.5% (active); as for `CN1C(=O)/C(=C/c2ccc(C(=O)Nc3ncc(Cc4cccc(C(F)(F)F)c4)s3)cc2)SC1=S`, -2.76% (active); as for `CC(=O)OC1CCC2(C)C(CCC3C4CC=C(C(C)=O)C4(C)OC(=O)CC32)C1` (stereo not drawn), -72.4% (active).
Turning to `CCOC(=O)C/C(=N\Nc1cc(=O)[nH]c2ccc(C)cc12)C(=O)OCC`, the growth was 91.1% (inactive).
In the case of `C/C(=C(/c1ccc(O)cc1)c1ccc(OCCN(C)C)cc1)c1ccccc1` it was 58.4% (inactive); in that of `C[C@]12CC[C@H]3[C@@H](CC=C4C[C@@H](O)CC[C@@]43C)[C@@H]1CC[C@@H]2C(=O)C/C=N/O`, 90.2% (inactive).
As for `COc1ccc(-c2[nH]nc(N)c2-c2cc(OC)c(OC)c(OC)c2)cc1`, the figure is 34% (inactive); as for `Nc1c(N)c2ccccc2c2ccccc12`, 103% (inactive); as for `Nc1cc2ccncc2c2ccccc12`, 71.7% (inactive).
`N#CC1C(=N)Cc2ccccc2-c2ccccc21` (stereo not drawn): the growth was 9.26% (active).
Turning to `CN(CCCNC(=O)CCOCCOCCOCCNC(=O)Cc1ccc2ccc3cccc4ccc1c2c34)CCCNc1cc(-c2ccc3ccccc3c2)nc2ccccc12`, the growth was -92.2% (active).
Turning to `C#COc1cccc(Nc2ncnc3ncc(NC(=O)CCl)cc23)c1`, the growth was 4.95% [6.25 µM] (active).
As for `O=S(=O)(NCCNc1nccc(-c2c(-c3cccc(O)c3)nc3occn23)n1)c1ccccc1`, the figure is 88.4% (inactive).
`CCn1cc(C(=O)O)c(=O)c2cc(F)c(N3CCN(S(=O)(=O)c4ccc(Cl)cc4Cl)CC3)cc21`: the growth is -1.55% (active).
In the case of `CCCCNC(=O)NS(=O)(=O)c1ccc(N2N=C(c3cc(C)ccc3C)CC2c2cc(OC)c(OC)c(OC)c2)cc1` (stereo not drawn) it was 24.4% (inactive); in that of `CCN(CC)CCNC(=O)c1c(C)[nH]c(/C=C2\C(=O)Nc3ccc(F)cc32)c1C`, -56.4% (active); in that of `COc1cc(-c2nc3sccn3c2-c2ccnc(NCCNS(=O)(=O)c3ccc(Cl)cc3)n2)ccc1F`, 29.7% (inactive).
Take `CCSc1nc(-c2ccco2)n2nc(-c3ccco3)cc2n1`: the growth is -67.7% (active).
As for `O=[N+]([O-])c1ccc(N=Nc2ccc(O)c3ccccc23)cc1`, the figure is 26.7% (inactive); as for `CO[C@H]1NC(=O)N(S(=O)(=O)c2ccc(Cl)cc2)[C@@H]1OC`, 110% (inactive); as for `CCN(CC)c1ccc(/C=C/C2=[N+](C)c3ccccc3C2(C)C)cc1`, 20.4% (inactive).
In the case of `COc1ccc(Nc2nc(Nc3cc(C)[nH]n3)c3cc(OC)c(OC)cc3n2)cc1` it was -69.9% [20 µM] (active).
As for `Cc1cc2c(F)c(Oc3ncnc(Nc4ccc(N5C[C@@H](C)N[C@@H](C)C5)cc4)c3C#N)cc(F)c2[nH]1`, the figure is -5% (active); as for `O=c1[nH]nc(-c2ccccc2)c2sc3ncc(-c4ccc(Br)cc4)n3c12`, 13.7% (inactive).
On to `CN(C)CCOc1ccc(/C(=C(/CCCl)c2ccccc2)c2ccccc2)cc1`, for which the growth is -57.1% (active).
With `Cc1[nH]c(C2CC(c3ccc(C(F)(F)F)c(F)c3)=NN2C)c(C)c1C(=O)NCC(F)(F)F` (stereo not drawn), the growth is 81.6% (inactive).
As for `Cc1cc(C)c2c(c1)N(C)c1ncnc(-n3c(C)nc4cc(C)ccc43)c1CC2C` (stereo not drawn), the figure is 3.92% (active).

For the origin of these results see PubChem BioAssay (NCI).
